A selection: hits, their analogues and other compounds. The true share with any hit is near 4%.
Rv3671c inh: inhibitors of M. tuberculosis serine protease Rv3671c; AID 2606; inhibition, % at 5.96 µM; P9WHR9; 320,000 tested, 0.048% active; in the data active = inhibition above about 38%;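 also: extracellular domain of Rv3671c used as enzyme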
Mtb bLac sens: beta-lactam sensitization of Mtb H37Rv. 330,000 tested, 0.27% active. M. tuberculosis H37Rv growth with meropenem, percent inhibition. inhibition, % at 25 µM. AID 434955;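 also: growth measured after seven days incubation then overnight dye step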
GDH-TPI counter: counter-screen for M. tuberculosis FBA inhibitors: GDH-TPI coupled enzymes. GDH-TPI coupled enzyme counterscreen, NADH absorbance. inhibition, % at 4.8 µM. 360,000 tested, 1.2% active; in the data active = inhibition above about 30%
FBA Mtb inh: inhibitors of M. tuberculosis fructose-bisphosphate aldolase; purified M. tuberculosis FBA, fluorescence read-out; inhibition, % at 1 µM; P9WQA3; 360,000 tested, 2.3% active; in the data active = inhibition above about 27%
Mtb UGM inh: Mtb UDP-galactopyranose mutase inhibition. P9WIQ1. purified UGM, fluorescence polarization probe displacement. inhibition, % at 10 µM. 320,000 tested, 0.06% active. AID 504406; in the data active = inhibition above about 10%, passing the limit was not always enough; inconclusive = no clear call, values can overlap the other calls
Target sequence (P9WIQ1 whole entry, looked up): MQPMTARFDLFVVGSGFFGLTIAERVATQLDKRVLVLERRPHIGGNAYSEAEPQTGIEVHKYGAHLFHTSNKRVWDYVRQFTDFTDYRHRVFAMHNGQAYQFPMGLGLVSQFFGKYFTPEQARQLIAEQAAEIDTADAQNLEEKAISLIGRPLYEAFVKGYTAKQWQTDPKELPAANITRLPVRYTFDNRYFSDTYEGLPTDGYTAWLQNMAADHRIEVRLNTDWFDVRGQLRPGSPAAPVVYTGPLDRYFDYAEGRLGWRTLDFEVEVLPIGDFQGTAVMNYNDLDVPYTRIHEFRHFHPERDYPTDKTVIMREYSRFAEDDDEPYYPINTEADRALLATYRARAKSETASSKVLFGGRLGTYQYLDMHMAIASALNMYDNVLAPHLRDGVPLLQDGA
RecA intein inh: inhibitors of M. tuberculosis RecA intein splicing; P9WHJ3; cell-free RecA intein splicing, fluorescence; inhibition, % (concentration not given with the values); 290,000 tested, 0.75% active; AID 2221; in the data active = inhibition above about 30%; inconclusive = no clear call, values can overlap the other calls
GFP chromophore: counter-screen GFP chromophore formation inhibition; shares compounds with RecA intein inh; cell-free GFP chromophore formation, fluorescence; EC50, µM; 2,100 tested, 83% active
A number is an active result; . = inactive; ? = inconclusive; / = not tested or not shown. Unless noted, no rule for the calls is given here.

SMILES	Rv3671c inh	Mtb bLac sens	GDH-TPI counter	FBA Mtb inh	Mtb UGM inh	RecA intein inh	GFP chromophore
CS/C(=C/[N+](=O)[O-])Nc1cccc2c1C(C)CC2(C)C (stereo not drawn)	.	.	.	.	.	67	38
CC(C)c1nnc(NC(=O)c2nc(S(=O)(=O)Cc3ccc(F)cc3)ncc2Cl)s1	.	.	.	.	.	82	16
O=C(NC1CCCCC1)C(c1cccnc1)N(C(=O)CCl)c1cccc(Cl)c1 (stereo not drawn)	.	.	.	.	.	79	5.9
COC(=O)c1ccccc1NC(=O)C(C)n1nc(C)c2c(C)n(-c3ccccc3)nc2c1=O (stereo not drawn)	.	.	.	.	.	97	.
N#Cc1ccc(Oc2nc(C#N)cc(-c3ccccc3)n2)cc1	.	.	.	.	.	.	/
Cc1nnc(N/N=C\c2ccc(-c3ccccc3[N+](=O)[O-])o2)n1N	.	.	.	.	.	50	39
N#Cc1nccnc1S(=O)(=O)c1cccs1	.	.	/	/	.	68	32
CN1/C(=C/C(=O)C2CC2)C(C)(C)c2ccccc21	.	.	.	.	.	.	/
COc1ccc2nc3c(cc2c1)c(NC(=O)CC(C)C)nn3CC(C)C	.	.	.	.	.	.	/
CCc1ccc(S(=O)(=O)Nc2cc(SCC(=O)O)c(O)c3ccccc23)cc1	.	.	.	.	.	94	0.7
CCSc1nnc(NC(=O)c2nc(S(=O)(=O)Cc3ccc(F)cc3)ncc2Cl)s1	.	.	.	.	.	85	21
CC(C)CN1C(=O)C(=O)N(CC(=O)N(C)CC(=O)Nc2ccc(Cl)c(C(F)(F)F)c2)C1=O	.	.	.	.	.	/	/
Cn1c(=O)c([N+](=O)[O-])c(-n2ccnc2)c2ccccc21	.	.	.	.	.	66	19
C/C(=N/NC(=O)Cc1cc(=O)[nH][nH]1)c1ccc([N+](=O)[O-])cc1	.	.	.	.	.	84	7.4
Cn1c(C(=O)NN)cc2cc(Oc3ccccc3)ccc21	.	.	.	.	.	.	/
CN(C(=O)COC(=O)c1cc(Br)c(Br)s1)C1CCS(=O)(=O)C1 (stereo not drawn)	.	.	.	.	.	.	/
O=c1cc(-c2cccc([N+](=O)[O-])c2)[nH][nH]1	.	.	.	.	.	96	11
CCOc1ccc(S(=O)(=O)Nc2cc(SCC(=O)O)c(O)c3ccccc23)cc1	/	.	.	.	.	96	8.9
O=C(NC1CCCCC1)C(c1ccccc1)N(Cc1cccnc1)C(=O)c1csnn1 (stereo not drawn)	.	.	.	.	.	/	/
O=C(OCC(=O)N1CCOCC1)c1cc(S(=O)(=O)N2CCOCC2)c(Cl)cc1Cl	.	.	.	.	/	/	/
Cc1[nH]n(C)c(=O)c1C(=O)c1c(-c2ccccc2Cl)noc1C	.	.	.	.	.	74	17
Cc1ccccc1N1C(=O)c2ccccc2C1Nc1cccnc1 (stereo not drawn)	.	.	.	.	.	33	.
O=C1CC(c2ccc(F)cc2)Sc2nc(-c3ccccc3)c(-c3ccccc3)n21 (stereo not drawn)	.	.	.	.	.	.	/
CCCCOP(=O)(OCCCC)C1(NS(=O)(=O)c2ccccc2)C=CC(=O)c2ccccc21 (stereo not drawn)	.	.	.	.	.	88	5
CCN(C(=O)CN1C(=O)S/C(=C\c2cccc(Cl)c2)C1=O)C1CCS(=O)(=O)C1 (stereo not drawn)	.	.	.	.	.	.	/
SMILES	Rv3671c inh	Mtb bLac sens	GDH-TPI counter	FBA Mtb inh	Mtb UGM inh	RecA intein inh	GFP chromophore
CCOC(=O)c1nn(-c2ccccc2)c(=O)c2c(N)scc12	.	.	.	.	.	/	/
CSc1nnc(NC(=O)c2nc(S(=O)(=O)Cc3cccc(C)c3)ncc2Cl)s1	.	.	.	.	.	81	18
O=C(NCCc1nnc2ccc(NCC3CCCO3)nn12)c1ccccc1 (stereo not drawn)	.	.	.	.	.	.	/
COc1ccc(C(C[N+](=O)[O-])c2c(C)[nH]n(-c3ccccc3)c2=O)cc1 (stereo not drawn)	.	.	.	.	.	95	5.3
CCOc1ccc(/C=C2\NC(=S)NC2=O)cc1	.	.	.	.	.	.	/
N#Cc1c(Cl)c(Cl)c2nnc(-c3ccc(Br)cc3)n2c1Cl	.	.	/	/	.	49	5.1
CN(C(=O)COC(=O)C1CCN(S(=O)(=O)c2c(Cl)cccc2Cl)CC1)C1CCS(=O)(=O)C1 (stereo not drawn)	.	.	.	.	/	.	/
